Test results published in PubChem BioAssay (NCATS).
Inconclusive results are not listed. Where a call stands in place of a potency, no number is given. Activity calls are given as the source filed them. Unless noted, the call rests on the fitted dose curve; in most records, active means well fitted curve in the direction sought with a large enough effect; inconclusive means small, poorly fitted or top-dose-only effect, or another doubt; inactive means no such curve, though single readings can be large; an effect the other way counts as inactive or inconclusive.

Legend:
[1] = molecular target: alpha-glucosidase (Oryza sativa, rice) (UniProt Q653V4); assay: Counterscreen for Glucocerebrosidase Inhibitors: qHTS Assay for Rice alpha-Glucosidase at pH 5.0 (AID 997)
Procedure, shortened: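 Endpoint fluorogenic assay at pH 5.0: compounds (0.7 nM to 77 uM) titrated against 4 nM rice enzyme and 400 uM 4-MU-alpha-glucoside for 20 min at room temperature; NaOH/glycine stop, read ex 365/em 440 nm, Hill-fitted AC50.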

[2] = Validation of Assay for Modulators of Lamin A Splicing (AID 1459; active means well fitted curve in the direction sought with a large enough effect in the signal ratio; the % refers to the signal ratio;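 further: cells exposed to compound for two days before reading; ratio rise marks activators and ratio drop marks inhibitors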)
Procedure, shortened: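 HeLa S3 lamin A-EGFP/DsRed2 stable clone, 600 cells/well, Opti-MEM 2% FBS; compounds by pin tool; 48 hrs, 37 °C/5% CO2; Acumen 488 nm scan, objects 10-100 um; GFP/RFP intensity ratio.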

[3] = molecular target: DNA repair nuclease/redox regulator APEX1 (Homo sapiens) (UniProt P27695); assay: qHTS Validation Assay for Inhibitors of the Human Apurinic/apyrimidinic Endonuclease 1 (APE1) (AID 1705; further: potency means the concentration at half of the fitted maximal effect)
Procedure, shortened: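 qHTS, 1536-well. APE1 + cpd 15 min RT → 50 nM TAMRA/BHQ-2 THF-abasic dsDNA substrate → kinetic fluorescence, 3 reads/60 s; delta(read3−read1) = reaction progress. No-enzyme buffer = negative control.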

[4] = Counterscreen for APE1 Inhibitors: Fluorescent Dye Displacement Validation Assay (AID 1707)
Procedure, shortened: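 Loss of Thiazole Orange fluorescence marks promiscuous DNA binders. The dye (250 nM) is mixed with 50 nM abasic-site dsDNA in pH7.5 Tris buffer containing MgCl2, then compounds are added and emission is read once.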

[5] = molecular target: Endonuclease 4 (Escherichia coli (strain K12)) (UniProt P0A6C1); assay: Counterscreen for APE1 Inhibitors: qHTS Validation Assay for Inhibitors of Endonuclease IV (AID 1708)
Procedure, shortened: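 Measured as reaction progress, the fluorescence gain between first and third kinetic reads after adding 50 nM TAMRA/BHQ-2 THF duplex to 2 nM enzyme preincubated 15 min with compound; 2 mM MgCl2, pH 7.5.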

[6] = qHTS for differential inhibitors of proliferation of Plasmodium falciparum line 7G8 (AID 1815);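 further: parasite growth measured after three days of incubation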; further: potency means the concentration at half of the fitted maximal effect
[7] = qHTS for differential inhibitors of proliferation of Plasmodium falciparum line GB4 (AID 1816); details: Potency: Plasmodium falciparum GB4 proliferation inhibition;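 further: parasite growth measured after 72 h incubation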; further: potency means the concentration at half of the fitted maximal effect
[8] = qHTS for differential inhibitors of proliferation of Plasmodium falciparum line 3D7 (AID 1876); further: potency means the concentration at half of the fitted maximal effect
[9] = qHTS for differential inhibitors of proliferation of Plasmodium falciparum line D10 (AID 1877);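 further: parasites grown with compound for 72 h before DNA staining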; further: potency means the concentration at half of the fitted maximal effect
[10] = qHTS for differential inhibitors of proliferation of Plasmodium falciparum line Dd2 (AID 1882); details: Potency: Plasmodium falciparum Dd2 proliferation inhibition; further: nearly all actives have a fitted effect of over 65% in size; further: potency means the concentration at half of the fitted maximal effect
Procedure, shortened: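 RBC culture, 0.3% parasitemia / 2.5% Hct final; cpd added by pin tool in DMSO; 72 h, 37 C, 5% CO2; lysis buffer + SYBR Green I, o/n RT dark; FI 485/535; norm. to artemisinin 0.29 uM and DMSO.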

[11] = qHTS for differential inhibitors of proliferation of Plasmodium falciparum line W2 (AID 1883); details: Potency: Plasmodium falciparum W2 proliferation inhibition;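 further: parasites grown with compound for 72 h before lysis and staining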; further: potency means the concentration at half of the fitted maximal effect
[12] = qHTS for differential inhibitors of proliferation of Plasmodium falciparum line HB3 (AID 1886); details: Potency: Plasmodium falciparum HB3 proliferation inhibition;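 further: parasites grown with compound for 72 h before SYBR Green readout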; further: potency means the concentration at half of the fitted maximal effect
[13] = molecular target: Ferritin light chain (Equus caballus) (UniProt P02791); assay: qHTS Validation Assay for Identification of Novel General Anesthetics (AID 2323); further: series mostly up to about 77 µM
Procedure, shortened: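 Fluorescence at 535 nm (excitation 380 nm) reported loss of 1-AMA binding to horse-spleen apoferritin (10 uM) in PBS with 50% saturated 1-aminoanthracene, after 10 min room-temperature incubation with compound; values from Hill fits of normalized response.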

[14] = molecular target: ATP-dependent DNA helicase Q1 (Homo sapiens) (UniProt P46063); assay: qHTS Validation Assay for Inhibitors of RecQ-Like Dna Helicase 1 (RECQ1) (AID 2353)
Procedure, shortened: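 RECQ1T1 50 nM; forked duplex (20 bp + 30-nt ss tails) 200 nM, ATP 2 mM final; pH 8.0, 2 mM MgCl2, 2.5 ug/ml poly(dI-dC); 15 min compound preincubation; discontinuous kinetic read over 2 h at RT.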

[15] = qHTS Assay for Modulators of Human Peripheral Myelin Protein 22 (PMP22) Expression/Activity (AID 1967; active means well fitted curve in the direction sought with a large enough effect in the signal ratio; the % refers to the signal ratio)
Procedure, shortened: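 Luminescence ratio of Pmp22 promoter-driven green luciferase to EF-alpha-driven red luciferase, in engineered mouse MSC80 Schwann cells, served as read-out. Compounds were incubated 24h; untreated cells defined 0% Activity; curves were classified by r2, magnitude and activity.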

[16] = molecular target: RecQ-like DNA helicase BLM (Homo sapiens) (UniProt P54132); assay: qHTS Validation Assay for Inhibitors of Bloom's syndrome helicase (BLM) (AID 2364)
Procedure, shortened: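 BLM 50 nM in 25 mM Tris-HCl pH 8.0, 5 mM NaCl, 2 mM MgCl2, 1 mM DTT, 0.01% Tween-20, 2.5 ug/ml poly(dI-dC); 15 min cpd preinc, RT. Start: 200 nM forked DNA + 2 mM ATP (final). TAMRA read, 2 reads 2 h apart.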

[17] = Cell Viability - LYMP1-002 - Assay at 40 hr (AID 994); further: nearly all actives have a fitted effect of over 60% in size
Procedure, shortened: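 Concentration-dependent ATP loss after 40 hr treatment at 37 C defined toxicity; AC50 values were obtained by fitting the standard Hill equation.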

RecQ-like DNA helicase BLM (Homo sapiens), sequence (P54132 whole entry, looked up): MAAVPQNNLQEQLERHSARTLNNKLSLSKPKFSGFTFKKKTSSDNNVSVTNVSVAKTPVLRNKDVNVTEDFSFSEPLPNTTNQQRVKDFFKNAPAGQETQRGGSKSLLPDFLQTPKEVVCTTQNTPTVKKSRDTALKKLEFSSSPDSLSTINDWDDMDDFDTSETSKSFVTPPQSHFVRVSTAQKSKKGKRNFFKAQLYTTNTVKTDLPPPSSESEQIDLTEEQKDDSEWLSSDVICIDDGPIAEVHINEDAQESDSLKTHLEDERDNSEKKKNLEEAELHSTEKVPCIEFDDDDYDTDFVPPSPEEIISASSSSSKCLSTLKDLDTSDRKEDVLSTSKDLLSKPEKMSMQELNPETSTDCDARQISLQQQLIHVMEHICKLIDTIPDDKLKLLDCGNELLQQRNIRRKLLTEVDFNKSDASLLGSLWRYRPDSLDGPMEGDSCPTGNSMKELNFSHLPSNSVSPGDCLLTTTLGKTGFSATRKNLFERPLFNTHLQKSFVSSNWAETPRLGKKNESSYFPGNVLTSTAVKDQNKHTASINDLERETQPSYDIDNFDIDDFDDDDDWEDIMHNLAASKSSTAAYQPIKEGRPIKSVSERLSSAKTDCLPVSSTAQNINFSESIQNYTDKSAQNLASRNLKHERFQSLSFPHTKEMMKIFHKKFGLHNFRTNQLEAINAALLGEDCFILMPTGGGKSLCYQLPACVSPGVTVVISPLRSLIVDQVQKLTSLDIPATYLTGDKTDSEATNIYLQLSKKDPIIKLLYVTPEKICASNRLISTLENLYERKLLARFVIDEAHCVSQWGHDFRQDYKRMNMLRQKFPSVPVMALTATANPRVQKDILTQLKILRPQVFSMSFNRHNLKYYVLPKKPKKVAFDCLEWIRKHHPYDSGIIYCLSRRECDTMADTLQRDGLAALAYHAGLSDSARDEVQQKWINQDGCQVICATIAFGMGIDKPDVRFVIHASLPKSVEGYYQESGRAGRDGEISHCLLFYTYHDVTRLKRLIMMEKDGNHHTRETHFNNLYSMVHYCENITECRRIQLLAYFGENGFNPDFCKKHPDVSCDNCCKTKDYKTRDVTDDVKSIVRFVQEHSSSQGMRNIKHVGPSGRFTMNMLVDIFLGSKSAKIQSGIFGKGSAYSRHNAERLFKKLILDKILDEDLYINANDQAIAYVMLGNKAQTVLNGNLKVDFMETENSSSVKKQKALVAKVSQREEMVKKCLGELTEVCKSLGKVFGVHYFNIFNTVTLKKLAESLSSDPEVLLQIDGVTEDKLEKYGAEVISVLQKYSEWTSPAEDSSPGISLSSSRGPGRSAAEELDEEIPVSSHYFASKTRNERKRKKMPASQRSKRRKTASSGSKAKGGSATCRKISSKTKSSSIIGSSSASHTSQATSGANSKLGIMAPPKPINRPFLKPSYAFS
Ferritin light chain (Equus caballus), sequence (P02791 2-175 limits assumed): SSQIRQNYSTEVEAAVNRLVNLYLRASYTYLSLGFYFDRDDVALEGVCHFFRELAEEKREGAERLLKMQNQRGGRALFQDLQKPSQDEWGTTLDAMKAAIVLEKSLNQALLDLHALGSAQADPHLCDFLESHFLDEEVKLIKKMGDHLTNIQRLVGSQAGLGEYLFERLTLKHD
ATP-dependent DNA helicase Q1 (Homo sapiens), sequence (P46063 whole entry, looked up): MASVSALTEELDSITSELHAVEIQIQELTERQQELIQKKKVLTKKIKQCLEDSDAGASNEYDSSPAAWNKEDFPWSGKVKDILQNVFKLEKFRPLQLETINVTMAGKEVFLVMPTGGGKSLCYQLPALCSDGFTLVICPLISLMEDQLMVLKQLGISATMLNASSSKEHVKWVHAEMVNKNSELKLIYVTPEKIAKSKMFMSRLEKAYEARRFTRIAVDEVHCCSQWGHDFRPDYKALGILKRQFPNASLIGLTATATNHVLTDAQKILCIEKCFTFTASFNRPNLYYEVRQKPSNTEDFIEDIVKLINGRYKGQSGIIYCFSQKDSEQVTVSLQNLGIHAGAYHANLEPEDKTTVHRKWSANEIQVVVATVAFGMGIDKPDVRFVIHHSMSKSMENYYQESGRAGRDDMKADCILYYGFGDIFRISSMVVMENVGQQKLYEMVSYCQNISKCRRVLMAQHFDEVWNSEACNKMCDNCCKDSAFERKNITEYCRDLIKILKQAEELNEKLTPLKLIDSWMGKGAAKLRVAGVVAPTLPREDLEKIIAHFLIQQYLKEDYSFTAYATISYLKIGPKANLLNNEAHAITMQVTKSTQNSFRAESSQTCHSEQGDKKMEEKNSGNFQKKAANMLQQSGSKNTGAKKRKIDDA
DNA repair nuclease/redox regulator APEX1 (Homo sapiens), sequence (P27695 whole entry, looked up): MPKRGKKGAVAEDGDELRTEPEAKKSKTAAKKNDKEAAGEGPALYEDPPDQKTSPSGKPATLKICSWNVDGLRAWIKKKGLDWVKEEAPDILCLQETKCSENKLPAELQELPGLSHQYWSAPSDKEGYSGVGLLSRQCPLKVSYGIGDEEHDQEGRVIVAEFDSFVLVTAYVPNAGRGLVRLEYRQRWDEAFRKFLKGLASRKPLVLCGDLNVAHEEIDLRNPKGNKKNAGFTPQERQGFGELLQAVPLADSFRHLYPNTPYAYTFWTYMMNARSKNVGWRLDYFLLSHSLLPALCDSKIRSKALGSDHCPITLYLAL

| SMILES | outcome [1] | outcome [2] | Potency [3] | Potency [4] | Potency [5] | Potency [6] | Potency [7] | Potency [8] | Potency [9] | Potency [10] | Potency [11] | Potency [12] | Potency [13] | Potency [14] | outcome [15] | Potency [16] | outcome [17] |
| --- | --- | --- | --- | --- | --- | --- | --- | --- | --- | --- | --- | --- | --- | --- | --- | --- | --- |
| N[C@H](C(=O)O)[C@H](O)C(=O)O | inactive | inactive | inactive | inactive | inactive | inactive | inactive | inactive | inactive | inactive | inactive | inactive | inactive | inactive | – | – | – |
| Cc1nc2c(OCc3ccccc3)cccn2c1CC#N | inactive | inactive | inactive | inactive | inactive | inactive | inactive | inactive | – | – | – | inactive | inactive | inactive | – | – | – |
| COc1cc2c(CCNC(C)=O)c[nH]c2cc1O | inactive | inactive | 39.8 µM (active) | inactive | inactive | inactive | – | inactive | inactive | inactive | – | inactive | inactive | inactive | inactive | inactive | – |
| NC(=O)c1ccccc1 | inactive | inactive | inactive | inactive | inactive | inactive | inactive | inactive | inactive | – | inactive | inactive | – | inactive | – | – | inactive |
| CCOC(=O)C12CC1/C(=N/O)c1ccccc1O2 (centres undefined) | – | inactive | inactive | inactive | inactive | inactive | inactive | inactive | inactive | – | inactive | inactive | inactive | inactive | – | – | – |
| CCCCS(=N)(=O)CC[C@H](N)C(=O)O (some centres undefined) | – | inactive | inactive | inactive | inactive | 12.6 µM (active) | 11.2 µM (active) | – | inactive | – | 8.91 µM (active) | inactive | – | inactive | – | – | – |
| NC(=O)CC[C@H](N)C(=O)O | – | inactive | inactive | inactive | inactive | inactive | inactive | inactive | inactive | – | inactive | inactive | inactive | inactive | – | – | – |
| N#CC(C#N)=C(N)/C(C#N)=C/c1ccc(O)cc1 | inactive | inactive | inactive | inactive | inactive | – | – | – | inactive | inactive | inactive | – | – | inactive | – | – | – |
| N#C/C(=C\c1ccc(O)c(O)c1)C(=O)NCCc1ccccc1 | inactive | inactive | inactive | inactive | inactive | 8.91 µM (active) | 10 µM (active) | 11.2 µM (active) | – | 11.2 µM (active) | 10 µM (active) | 11.2 µM (active) | – | inactive | – | – | – |
| Nc1ccc(N2C(=O)c3ccccc3C2=O)c(Cl)c1 | inactive | inactive | inactive | inactive | inactive | inactive | inactive | inactive | inactive | – | – | inactive | – | inactive | – | inactive | – |
| C=CCN1CCc2c(cc(O)c(O)c2Br)[C@@H](c2ccccc2)C1 | – | inactive | inactive | inactive | inactive | 5.01 µM (active) | 5.01 µM (active) | 7.08 µM (active) | 11.2 µM (active) | 8.91 µM (active) | 3.98 µM (active) | 7.08 µM (active) | inactive | inactive | – | – | – |
| CC1=C(C(=O)O)N2C(=O)[C@@H](NC(=O)C(N)C3=CCC=CC3)[C@H]2SC1 (some centres undefined) | – | inactive | inactive | inactive | inactive | inactive | inactive | inactive | inactive | inactive | inactive | inactive | inactive | inactive | – | – | – |
| Oc1cc2c(cc1O)C(c1ccccc1)CNCC2 (centres undefined) | – | inactive | inactive | inactive | inactive | – | – | – | – | inactive | 11.2 µM (active) | – | inactive | inactive | inactive | – | – |
| C[C@H](NC(=O)/C(C#N)=C/c1ccc(O)c(O)c1)c1ccccc1 | inactive | inactive | inactive | inactive | inactive | 7.08 µM (active) | 11.2 µM (active) | 14.1 µM (active) | 12.6 µM (active) | – | 10 µM (active) | 12.6 µM (active) | – | – | – | – | – |
| O=C(O)C1CN(CCCP(=O)(O)O)CCN1 (centres undefined) | – | inactive | inactive | inactive | inactive | inactive | inactive | inactive | inactive | inactive | inactive | inactive | inactive | – | inactive | inactive | – |
